# Laboratory results as given in PubChem BioAssay (NCI).
# This is part of a sample that, as a whole, favours compounds with a hit. Of some 83,000 tested, about 20% had one in any assay.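 48-hour exposure, single concentration, 96-well plates; percent growth endpoint where 0 means no net growth. Active: below 10.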 Unmarked numbers belong to inactive results. Active and inactive are the calls of the source.
# Key:
# Experiment in all cases: NCI-60 one-dose screen, 48 h (100 = growth as untreated, 0 = no growth, -100 = all killed)
# Conditions in all cases: 10 µM
# T-47D breast = tested on: T-47D breast
# BT-549 breast = tested on: BT-549 breast
# MDA-MB-435 melanoma = tested on: MDA-MB-435 melanoma
# SW-620 colon = tested on: SW-620 colon
# MCF7 breast = tested on: MCF7 breast
# HCT-116 colon = tested on: HCT-116 colon
# HCC-2998 colon = tested on: HCC-2998 colon
# KM12 colon = tested on: KM12 colon
Structure (SMILES),growth (T-47D breast),growth (BT-549 breast),growth (MDA-MB-435 melanoma),growth (SW-620 colon),growth (MCF7 breast),growth (HCT-116 colon),growth (HCC-2998 colon),growth (KM12 colon)
FC(F)(F)c1ccc(-c2ncc(-c3ccc(C(F)(F)F)cc3)c(NCc3cc(C(F)(F)F)cc(C(F)(F)F)c3)n2)cc1,28.1%,79.4%,68.3%,59.7%,54.9%,24.4%,77.2%,44.7%
COc1ccc(-n2nnc3c(sc4ccccc43)c2=O)cc1,35.5%,102%,69%,83.9%,80.4%,5.85% (active),74.9%,70.2%
COc1ccc(/C(=C/c2cc(OC)c(OC)cc2[N+](=O)[O-])C(=O)O)cc1,94.8%,111%,116%,105%,105%,116%,107%,121%
NCCNc1ccc2cc(-c3nc4ccccc4[nH]3)c(=O)oc2c1,82.2%,84.9%,101%,103%,80.9%,93.9%,97.9%,99.8%
COc1cccc2c1C(=O)c1c(O)c3c(c(O)c1C2=O)C[C@@](O)(C(=O)COC(=O)c1ccccc1)C[C@@H]3OC1CC(N)C(O)C(C)O1 (some centres undefined),-71.7% (active),-76.9% (active),-97.7% (active),-81.9% (active),-66.2% (active),-75% (active),-93% (active),-95.6% (active)
Cc1nnc2c3nnc(-c4ccc(Cl)cc4)n3c3ccccc3n12,105%,91.5%,94.9%,106%,101%,101%,102%,103%
CC[C@@]1(C(N)=O)CC2C=CC1C2 (some centres undefined),103%,104%,106%,113%,99.5%,104%,108%,119%
NC1CCC(Nc2nc(NCc3ccc(-c4cccs4)nc3)c3ncn(C4CCCC4)c3n2)CC1 (centres undefined),-22.9% (active),-27.4% (active),-53.2% (active),6.7% (active),-34% (active),0.721% (active),-43.1% (active),5.58% (active)
C[C@@H]1C(=O)N(C[C@H](Cc2ccccc2)NC(=O)OCc2ccccc2)[C@]1(Cc1ccccc1)C(=O)OCc1ccccc1,7.82% (active),62.9%,52%,52.6%,35%,32.3%,71%,26.6%
Cc1ccc2c3c(cccc13)-c1ccccc1C2=O,84.9%,106%,98.9%,93%,96.6%,86.4%,89%,54.4%
O=C(NC1CCCC1)c1ccc(N2CCC(NCc3cccc(C(F)(F)F)c3)CC2)cc1,83.2%,89.3%,105%,97%,95.8%,86.5%,41.2%,84.5%
CCCCCCOc1ccc(/C=C/C(=O)c2ccc(B(O)O)cc2)cc1,73.9%,35.2%,77.1%,96.8%,57.5%,55.6%,95.6%,85.4%
CC(=O)Nc1ccc2c(c1)C(N1CC3CCC(CC3)C1)c1ccccc1-2 (centres undefined),66.6%,126%,99.4%,83.8%,96.7%,71.9%,99.5%,80.7%
